Source: PubChem
An excerpt weighted towards active compounds, which were near 1.4% of everything screened.
TrxR1 substrate = qHTS Assay for Substrates of Mammalian Selenoprotein Thioredoxin Reductase 1 (TrxR1): qHTS | purified TrxR1 substrate turnover, NADPH consumption readout | Potency, µM (top dose mostly 114 µM), inactives show top-dose activity change, negative = substrate turnover | Thioredoxin reductase 1, cytoplasmic (Rattus norvegicus), O89049 | hit rate 0.01% among 390,000; also: potency is read from the fitted curve at half-maximal effect; nearly all actives have a fitted effect of over 50% in size
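Rat TrxR1, dispensed at 90 nM, was prereduced with 400 uM NADPH (final) for 5 min at ~22 deg C, then incubated with compound 15 min before 400 uM selenite. A first-read NADPH fluorescence drop versus no-compound background flagged substrates.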
LDHA inh = qHTS assay for inhibitors of human lactate dehydrogenase; L-lactate dehydrogenase A chain (Homo sapiens), P00338; purified LDHA, NADH/diaphorase-resazurin fluorescence; hits give low values; activity change, % (values are at about 110 or 230 µM); hit rate 0.15% among 480,000; AID 1347041, 2019; in the data active = activity change below about -30%; inconclusive = mostly about -25% to -30%;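 also: plate controls were DMSO wells for no effect and wells without enzyme for full effect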
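Human LDH5 (2 nM) was incubated with 0.06 mM NADH and 0.2 mM pyruvate for 5 min at room temperature in Tris pH 7.4. Remaining NADH was coupled through diaphorase/resazurin, and resorufin fluorescence was read at 0 and 20 min.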
IDH1 R132H inh = qHTS for Inhibitors of mutant isocitrate dehydrogenase 1 (IDH1): qHTS; hit rate 0.093% among 390,000; Isocitrate dehydrogenase [NADP] cytoplasmic (Homo sapiens), O75874; AID 602179, 2012; IDH1-R132H enzyme, NADPH consumption, diaphorase/resazurin fluorescence; Potency, µM (doses to about 76.6 µM), for inactives: at the highest dose activity change, negative = inhibition, actives largely listed as inhibitors; also: potency is read from the fitted curve at half-maximal effect; nearly all actives have a fitted effect of over 65% in size
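IDH1-R132H (0.5 ug/mL dispensed) in pH 7.5 Tris buffer was preincubated 30 min with compound, then given a substrate mix of 0.016 mM NADPH and 2 mM alpha-KG for 80 min at room temperature; remaining NADPH was read by diaphorase/resazurin fluorescence.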
GLS inh = qHTS for Inhibitors of Glutaminase (GLS) | Glutaminase kidney isoform, mitochondrial (Homo sapiens), O94925 | GLS enzymatic activity, qHTS titration | Potency, µM (top dose mostly 45.5 µM), without a hit: top-dose activity change, negative = inhibition, actives largely listed as inhibitors | hit rate 0.21% among 410,000 | AID 624170, 2012; also: potency is read from the fitted curve at half-maximal effect
Target sequence (O94925 whole entry, looked up, canonical isoform): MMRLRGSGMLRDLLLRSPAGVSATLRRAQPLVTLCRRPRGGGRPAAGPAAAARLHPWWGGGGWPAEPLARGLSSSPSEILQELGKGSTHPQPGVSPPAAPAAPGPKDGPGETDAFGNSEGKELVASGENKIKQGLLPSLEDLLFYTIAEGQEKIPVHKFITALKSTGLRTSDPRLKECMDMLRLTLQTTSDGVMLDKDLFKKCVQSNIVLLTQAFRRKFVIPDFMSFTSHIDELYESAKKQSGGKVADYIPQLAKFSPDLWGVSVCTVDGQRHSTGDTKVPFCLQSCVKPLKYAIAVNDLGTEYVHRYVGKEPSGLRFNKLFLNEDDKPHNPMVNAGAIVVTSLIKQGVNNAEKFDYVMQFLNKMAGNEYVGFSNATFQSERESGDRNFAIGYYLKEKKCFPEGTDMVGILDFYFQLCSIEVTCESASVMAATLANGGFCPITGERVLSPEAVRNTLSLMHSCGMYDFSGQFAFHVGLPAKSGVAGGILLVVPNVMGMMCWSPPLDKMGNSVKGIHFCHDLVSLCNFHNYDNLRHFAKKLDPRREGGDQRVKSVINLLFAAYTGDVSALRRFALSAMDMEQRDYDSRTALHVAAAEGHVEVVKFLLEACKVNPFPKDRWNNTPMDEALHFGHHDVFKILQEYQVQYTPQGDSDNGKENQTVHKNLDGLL
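Human kidney-isoform GLS in 45 mM KH2PO4 pH 8.2, 0.02% Tween-20, with compound, started with 1mM L-Glutamine (added stock). Glutamate oxidase/HRP/Amplex red coupled fluorescence read at start and after 30 min at RT.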
rTrxR1 inhibitor = qHTS Assay for Inhibitors of Mammalian Selenoprotein Thioredoxin Reductase 1 (TrxR1): qHTS; recombinant rTrxR1, NADPH fluorescence consumption, selenite substrate; Potency, µM (highest dose often 114 µM), without a hit: at the top dose activity change, negative = inhibition, hits mostly inhibitors; hit rate 1% among 390,000; AID 588453, 2011; also: potency is read from the fitted curve at half-maximal effect; nearly all actives have a fitted effect of over 65% in size
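Rat TrxR1 (90 nM in the dispensed reagent) was pre-reduced with 400 uM NADPH for 5 min at room temperature, then incubated with compound for 15 min. After 400 uM selenite was added, NADPH fluorescence (Ex 340/Em 450 nm) was followed for 8 min.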
PKM2 activator = qHTS Assay for Activators of Human Muscle isoform 2 Pyruvate Kinase; purified PKM2, Kinase-Glo ATP luminescence, activation; response scale: 0% is enzyme alone, no compound; hit rate 0.34% among 260,000; AID 1631, 2009; Potency, µM (doses to about 57.5 µM), for the others: top-dose activation, actives largely listed as activators; Pyruvate kinase PKM (Homo sapiens), P14618; also: potency is read from the fitted curve at half-maximal effect; nearly all actives have a fitted effect of over 55% in size
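Purified hPK-M2 (>95%) run at intermediate activity with 0.1 mM ADP and 0.5 mM PEP in 50 mM imidazole pH 7.2, KCl, MgCl2; 1 h room temperature. ATP formed read by Kinase-Glo luminescence; normalized to uninhibited and no-enzyme controls.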
Numbers without * were called inactive; [ ] = another dose, or the depositor's remark. Unless noted, calls follow the shape of the dose curve; as a rule, active = well fitted curve in the direction sought with a large enough effect; inconclusive = small, poorly fitted or top-dose-only effect, or another doubt; inactive = no such curve, though single readings can be large; an effect the other way counts as inactive or inconclusive. Unless noted, % is scaled to controls: 0 for no effect and ±100 for the full control effect.

What do the screens show for `Cc1cc(/C=C2/C(=O)NC(=O)N(C)C2=O)c(C)n1-c1ccccc1`?
TrxR1 substrate: 5.6%; LDHA inh: -1.2; IDH1 R132H inh: 0.0%; GLS inh: -6.3%; rTrxR1 inhibitor: 0.6%; PKM2 activator: 0.0%

How did CCOc1ccc(N2C(=O)/C(=C\c3cccs3)C(=O)NC2=S)cc1 do in these assays?
TrxR1 substrate: 22.6%[57.1 µM]; LDHA inh: -8.7; IDH1 R132H inh: 3.3%; GLS inh: -10.7%; rTrxR1 inhibitor: 22.4µM*; PKM2 activator: inconclusive

How did CCCC(=O)c1cn(Cc2ccc(C#N)cc2)c2ccccc12 do in these assays?
LDHA inh: 0.0

How did CCc1nnc(NC(=O)CSc2ccc(-c3ccco3)nn2)s1 do in these assays?
TrxR1 substrate: 6.4%; LDHA inh: -5.9; IDH1 R132H inh: -1.5%; GLS inh: -2.0%; rTrxR1 inhibitor: 14.4%[57.1 µM]; PKM2 activator: 15.8µM*

Results for CC/C(=N\Nc1ccccc1)c1c(O)n(-c2ccc(OC)cc2)c(=O)[nH]c1=O ?
TrxR1 substrate: 11.3%[57.1 µM]; LDHA inh: -4.9; IDH1 R132H inh: -1.3%; GLS inh: 10µM*; rTrxR1 inhibitor: 6.6%[57.1 µM]; PKM2 activator: 0.4%

What do the screens show for `O=C(O)CCCc1ccc(N(CCCl)CCCl)cc1`?
TrxR1 substrate: 12.2%[57.1 µM]; LDHA inh: -1.3; IDH1 R132H inh: 3.9%; GLS inh: 0.1%; rTrxR1 inhibitor: 50.1µM*; PKM2 activator: -1.9%

What do the screens show for `CN(C)c1ccc(N=O)cc1`?
TrxR1 substrate: inconclusive; LDHA inh: 13.0; rTrxR1 inhibitor: 5.01µM*

How did Cc1cc(C=C2C(=O)N(C)C(=S)N(C)C2=O)c(C)n1-c1cccnc1 do in these assays?
TrxR1 substrate: -4.9%; LDHA inh: 13.6; IDH1 R132H inh: 5.2%; GLS inh: inconclusive; rTrxR1 inhibitor: 20µM*; PKM2 activator: 1.1%

Results for O=C(Cc1ccc(N(CCCl)CCCl)cc1)NC(Cc1ccc(Cl)cc1)C(=O)O (stereo not drawn) ?
TrxR1 substrate: 4.1%; LDHA inh: 3.8; IDH1 R132H inh: 1.2%; GLS inh: 26.0%; rTrxR1 inhibitor: 39.8µM*; PKM2 activator: 0.1%[11.5 µM]

How did CCc1ccc(N2C(=O)NC(=O)/C(=C\C=C\c3ccco3)C2=O)cc1 do in these assays?
TrxR1 substrate: -4.2%; LDHA inh: 0.9; IDH1 R132H inh: 2.0%; GLS inh: -18.8%; rTrxR1 inhibitor: -27.7%; PKM2 activator: 23.9%

How did CCOc1ccc(N2C(=O)/C(=C/c3ccco3)C(=O)NC2=S)cc1 do in these assays?
TrxR1 substrate: -4.4%; LDHA inh: -36.9*; IDH1 R132H inh: -9.6%; GLS inh: 1.78µM*; rTrxR1 inhibitor: inconclusive; PKM2 activator: 19.7%

Results for Cc1ccc2c(c1)C1CN(C)CCC1N2C(=O)c1cccs1 (stereo not drawn) ?
TrxR1 substrate: 8.2%; LDHA inh: -4.7; IDH1 R132H inh: -0.1%; GLS inh: -0.8%; rTrxR1 inhibitor: -4.1%; PKM2 activator: 5.3%

How did OCCCc1ccc(O)c(O)c1 do in these assays?
TrxR1 substrate: 4.7%; LDHA inh: 15.0; IDH1 R132H inh: -4.1%; GLS inh: 16.5%; rTrxR1 inhibitor: 79.4µM*; PKM2 activator: 0.7%

Results for O=C(N/N=C/c1c(O)n(C2CCCCC2)c(=S)[nH]c1=O)c1ccccc1 ?
TrxR1 substrate: -2.6%; LDHA inh: -0.3; IDH1 R132H inh: 0.0%; GLS inh: 4.1%; rTrxR1 inhibitor: -4.7%

Results for OCCN1CCN(CCCN2c3ccccc3Sc3ccc(C(F)(F)F)cc32)CC1 ?
TrxR1 substrate: 3.1%[57.1 µM]; LDHA inh: -0.6; IDH1 R132H inh: 3.1%; GLS inh: 27.3%; rTrxR1 inhibitor: 2.2%[57.1 µM]; PKM2 activator: 1.7%

What do the screens show for `O=c1c2ccccc2nc(/C=C/c2ccccc2)n1-c1ccc(O)cc1`?
TrxR1 substrate: 2.1%[2.29 µM]; LDHA inh: -20.1; IDH1 R132H inh: 2.4%; GLS inh: -5.2%; rTrxR1 inhibitor: 1.8%[2.29 µM]

Results for COc1ccc(NC2CC(=O)N(C(C)C)C2=O)cc1 (stereo not drawn) ?
TrxR1 substrate: 1.8%[57.1 µM]; LDHA inh: 18.8; IDH1 R132H inh: 3.1%; GLS inh: 5.8%; rTrxR1 inhibitor: 3.55µM*; PKM2 activator: 6.5%

What do the screens show for `O=C(Cc1ccccc1)NC(Cc1ccc(Cl)cc1)C(=O)O` (stereo not drawn)?
TrxR1 substrate: -1.5%; LDHA inh: -7.4; IDH1 R132H inh: 2.3%; GLS inh: 8.7%; rTrxR1 inhibitor: 9.6%; PKM2 activator: -0.9%

What do the screens show for `COc1ccc(NP2(=O)OCC(C)(N)CO2)cc1` (stereo not drawn)?
TrxR1 substrate: 6.4%[11.4 µM]; LDHA inh: 8.2; IDH1 R132H inh: 2.4%; GLS inh: 17.9%; rTrxR1 inhibitor: 7.9%[11.4 µM]

What do the screens show for `CCCc1nnc(NC(=O)CCC(=O)N2CCN(CCOC(c3ccccc3)c3ccccc3)CC2)s1`?
TrxR1 substrate: -4.5%; LDHA inh: 0.6; IDH1 R132H inh: 8.3%; GLS inh: -2.6%; rTrxR1 inhibitor: 2.3%; PKM2 activator: -0.5%

Results for CC1=C(C(=O)OCc2ccc3c(c2)OCO3)[C@H]2C[C@](C)(N1)Oc1ccccc12 ?
LDHA inh: 2.9

Results for Cc1ccc(-n2c(O)c(C=NCc3ccco3)c(=O)[nH]c2=S)cc1C ?
TrxR1 substrate: -2.2%[57.1 µM]; LDHA inh: 10.7; IDH1 R132H inh: 5.1%; GLS inh: 0.0%; rTrxR1 inhibitor: 12.6µM*; PKM2 activator: 25.3%

How did CC12CC[C@H]3[C@@H](CCC4(O)CC(O[N+](=O)[O-])CCC34CO[N+](=O)[O-])C1(O)CCC2C1=CC(=O)OC1 (stereo partly drawn) do in these assays?
LDHA inh: 0.4

Results for COc1ccc(CN2C(=O)NC(=O)/C(=C/c3ccoc3)C2=O)cc1 ?
TrxR1 substrate: -4.3%; LDHA inh: -12.7; IDH1 R132H inh: -4.5%; GLS inh: -22.4%; rTrxR1 inhibitor: -21.2%; PKM2 activator: 28.7%

What do the screens show for `O=c1[nH]c(=S)n(-c2ccccc2F)c(O)c1C=NCc1ccco1`?
TrxR1 substrate: -6.9%; LDHA inh: -4.0; IDH1 R132H inh: 6.2%; GLS inh: 0.1%; rTrxR1 inhibitor: -10.6%; PKM2 activator: -3.2%

What do the screens show for `O=C1NC(=S)N(c2ccccc2F)C(=O)/C1=C\c1cccs1`?
TrxR1 substrate: -2.1%; LDHA inh: -15.4; IDH1 R132H inh: 3.0%; GLS inh: -14.2%; rTrxR1 inhibitor: 8.91µM*; PKM2 activator: inconclusive

How did CC(=O)NC(Cc1ccc(N(CCCl)CCCl)cc1)C(=O)O (stereo not drawn) do in these assays?
TrxR1 substrate: 9.3%[57.1 µM]; LDHA inh: 2.6; IDH1 R132H inh: 6.2%; GLS inh: 17.0%; rTrxR1 inhibitor: 31.6µM*; PKM2 activator: -3.7%
